Reference: PubChem BioAssay (EPA / NIEHS)
“And” between values parts separate entries of the source, which are not always exact repeats. Equal values may be shown once. A structure can be active in one record and inactive in another. The source made the active and inactive calls. How the source made its calls: active means hit-call score of the fitted dose curve at least 0.9, where 1 is the maximum; inactive means score below 0.9.

Legend:
[1] = read-out: Urokinase-type plasminogen activator receptor (uPAR), PLAUR (gene 5329); experiment: BSK_4H_uPAR: BioMAP Diversity Plus: 4H Assay for Urokinase-type plasminogen activator receptor (uPAR) Biomarker Activity (AID 2283030); conditions: primary human endothelial cells (HUVEC); actives raise or lower the signal
How it was run: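 Primary human umbilical vein endothelial cells were exposed to chemical for 24 h before cell-surface uPAR was quantified by ELISA. Activity was fitted bidirectionally against the DMSO negative control baseline.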

[2] = read-out: Vascular endothelial growth factor receptor 2 (Homo sapiens) (UniProt P35968); experiment: BSK_4H_VEGFRII: BioMAP Diversity Plus: 4H Assay for Vascular endothelial growth factor receptor 2 (VEGFR2) Biomarker Activity (AID 2283031); conditions: primary human endothelial cells (HUVEC); actives raise or lower the signal;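 on AC50: cell-surface VEGFR2 protein level quantified by ELISA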
How it was run: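 Primary human umbilical vein endothelial cells in the BioMAP 4H system were dosed with test chemical, and 24 h later VEGFRII was measured by ELISA. Activity was fitted bidirectionally against DMSO as negative control and baseline.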

[3] = read-out: Human Leukocyte Antigen - DR isotype (HLADR), HLA-DRA (gene 3122); experiment: BSK_BE3C_HLADR: BioMAP Diversity Plus: BE3C Assay for Human Leukocyte Antigen - DR isotype (HLADR) Biomarker Activity (AID 2283032); conditions: primary human bronchial epithelial cells; actives raise or lower the signal
How it was run: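 Primary human bronchial epithelial cells (BE3C); 24 h chemical exposure; HLA-DR by ELISA; bidirectional curve fit vs DMSO baseline.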

[4] = read-out: Vascular cell adhesion molecule 1 (VCAM1), VCAM1 (gene 7412); experiment: BSK_4H_VCAM1: BioMAP Diversity Plus: 4H Assay for Vascular cell adhesion molecule 1 (VCAM1) Biomarker Activity (AID 2283033); conditions: primary human endothelial cells (HUVEC); actives raise or lower the signal
How it was run: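 HUVEC, 24 h post-dose; VCAM-1 by ELISA. Bidirectional curve fit vs DMSO baseline. Parallel SRB total-protein stain (0.1% SRB after 10% TCA fixation, 560 nm) for cytotoxicity.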

[5] = read-out: Interferon-gamma inducible Protein 10 (IP10), CXCL10 (gene 3627); experiment: BSK_BE3C_IP10: BioMAP Diversity Plus: BE3C Assay for Interferon-gamma inducible Protein 10 (IP10) Biomarker Activity (AID 2283034); conditions: primary human bronchial epithelial cells; actives raise or lower the signal
How it was run: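 ELISA readout of IP-10 in BE3C system: primary human bronchial epithelial cells, 24 h post-dosing; bidirectional curve fit vs DMSO baseline.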

[6] = read-out: Monokine induced gamma interferon (MIG), CXCL9 (gene 4283); experiment: BSK_BE3C_MIG: BioMAP Diversity Plus: BE3C Assay for Monokine induced gamma interferon (MIG) Biomarker Activity (AID 2283035); conditions: primary human bronchial epithelial cells; actives raise or lower the signal
How it was run: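 ELISA quantified MIG after 24 h exposure of primary bronchial epithelial cultures, analysed in both directions relative to DMSO. Cytotoxicity tracked in parallel cultures by sulforhodamine B staining.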

[7] = read-out: Plasminogen activator inhibitor-1 (PAI1), SERPINE1 (gene 5054); experiment: BSK_BE3C_PAI1: BioMAP Diversity Plus: BE3C Assay for Plasminogen activator inhibitor-1 (PAI1) Biomarker Activity (AID 2283037); conditions: primary human bronchial epithelial cells; actives raise or lower the signal
How it was run: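 ELISA read-out of PAI-1 from human bronchial epithelial primary cells, 24 h post-dosing; bidirectional curve fit vs DMSO baseline, gain or loss of signal scored.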

[8] = read-out: urokinase plasminogen activator (uPA), PLAU (gene 5328); experiment: BSK_BE3C_uPA: BioMAP Diversity Plus: BE3C Assay for urokinase plasminogen activator (uPA) Biomarker Activity (AID 2283038); conditions: primary human bronchial epithelial cells; actives raise or lower the signal;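 further: uPA protein level quantified by ELISA in cell cultures; uPA read one day after compound addition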
How it was run: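 Human primary bronchial epithelial cells were exposed to chemical for 24 h, then uPA levels were measured by ELISA. Responses were fitted bidirectionally against DMSO as negative control and baseline. Parallel SRB staining of total protein gauged overt cytotoxicity.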

[9] = read-out: Urokinase-type plasminogen activator receptor (uPAR), PLAUR (gene 5329); experiment: BSK_BE3C_uPAR: BioMAP Diversity Plus: BE3C Assay for Urokinase-type plasminogen activator receptor (uPAR) Biomarker Activity (AID 2283039); conditions: primary human bronchial epithelial cells; actives raise or lower the signal
How it was run: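 ELISA readout of uPAR on human lung primary bronchial epithelial cells, 24 h post-dosing. Bidirectional curve fit relative to DMSO vehicle baseline; gain or loss of signal both scored.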

[10] = read-out: Interleukin-6 (IL6), IL6 (gene 3569); experiment: BSK_CASM3C_IL6: BioMAP Diversity Plus: CASM3C Assay for Interleukin-6 (IL6) Biomarker Activity for (AID 2283040); conditions: primary human coronary artery smooth muscle cells; actives raise or lower the signal
[11] = read-out: Tissue plasminogen activator (tPA), PLAT (gene 5327); experiment: BSK_BE3C_tPA: BioMAP Diversity Plus: BE3C Assay for Tissue plasminogen activator (tPA) Biomarker Activity (AID 2283041); conditions: primary human bronchial epithelial cells; actives raise or lower the signal
How it was run: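 ELISA read-out of tPA on human primary bronchial epithelial cells, 24 h post-dosing; bidirectional fit vs DMSO negative control/baseline.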

[12] = read-out: Interleukin-8 (IL8), CXCL8 (gene 3576); experiment: BSK_CASM3C_IL8: BioMAP Diversity Plus: CASM3C Assay for Interleukin-8 (IL8) Biomarker Activity (AID 2283042); conditions: primary human coronary artery smooth muscle cells; actives raise or lower the signal;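 further: IL-8 protein level quantified by ELISA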
[13] = read-out: Human Leukocyte Antigen - DR isotype (HLADR), HLA-DRA (gene 3122); experiment: BSK_CASM3C_HLADR: BioMAP Diversity Plus: CASM3C Assay for Human Leukocyte Antigen - DR isotype (HLADR) Biomarker Activity (AID 2283043); conditions: primary human coronary artery smooth muscle cells; actives raise or lower the signal;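 further: cell-surface HLA-DR protein level quantified by ELISA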
[14] = read-out: Macrophage colony-stimulating factor (MCSF), CSF1 (gene 1435); experiment: BSK_CASM3C_MCSF: BioMAP Diversity Plus: CASM3C Assay for Macrophage colony-stimulating factor (MCSF) Biomarker Activity (AID 2283044); conditions: primary human coronary artery smooth muscle cells; actives raise or lower the signal;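 further: M-CSF protein amount quantified by ELISA after 24 h exposure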
[15] = read-out: Low-density lipoprotein receptor (LDLR), LDLR (gene 3949); experiment: BSK_CASM3C_LDLR: BioMAP Diversity Plus: CASM3C Assay for Low-density lipoprotein receptor (LDLR) Biomarker Activity (AID 2283045); conditions: primary human coronary artery smooth muscle cells; actives raise or lower the signal;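 further: LDLR protein level on the cell surface quantified by ELISA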
[16] = read-out: Monocyte Chemoattractant Protein-1 (MCP1), CCL2 (gene 6347); experiment: BSK_CASM3C_MCP1: BioMAP Diversity Plus: CASM3C Assay for Monocyte Chemoattractant Protein-1 (MCP1) Biomarker Activity (AID 2283046); conditions: primary human coronary artery smooth muscle cells; actives raise or lower the signal;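 further: MCP-1 level quantified by ELISA 24 h after dosing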
[17] = BSK_CASM3C_Proliferation: Cell Proliferation Assessment in the BioMAP Diversity Plus: CASM3C Assay (AID 2283047); conditions: primary human coronary artery smooth muscle cells;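 further: sulforhodamine B total protein stain as relative cell number at 560 nm; sub-confluent cells exposed 48 h before staining; fitted both ways against DMSO so gain or loss of cell number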
[18] = read-out: Monokine induced gamma interferon (MIG), CXCL9 (gene 4283); experiment: BSK_CASM3C_MIG: BioMAP Diversity Plus: CASM3C Assay for Monokine induced gamma interferon (MIG) Biomarker Activity (AID 2283048); conditions: primary human coronary artery smooth muscle cells; actives raise or lower the signal
[19] = read-out: serum amyloid A (SAA), SAA1 (gene 6288); experiment: BSK_CASM3C_SAA: BioMAP Diversity Plus: CASM3C Assay for serum amyloid A (SAA) Biomarker Activity (AID 2283049); conditions: primary human coronary artery smooth muscle cells; actives raise or lower the signal;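 further: SAA protein level quantified by ELISA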
[20] = read-out: Transforming growth factor beta 1 (TGFb1), TGFB1 (gene 7040); experiment: BSK_BE3C_TGFb1: BioMAP Diversity Plus: BE3C Assay for Transforming growth factor beta 1 (TGFb1) Biomarker Activity (AID 2283036); conditions: primary human bronchial epithelial cells; actives raise or lower the signal
How it was run: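 Read-out: ELISA for TGF-b1 in primary human bronchial epithelial cultures, 24 h post-dose. Bidirectional curve fitting vs DMSO control; gain or loss of signal both scored.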

Measured: AC50

OCCCC(F)(F)C(F)(F)C(F)(F)F
inactive: [1] | [2] | [3] | [4] | [5] | [6] | [7] | [8] | [9] | [10] | [11] | [12] | [13] | [14] | [15] | [16] | [17] | [18] | [19]

O=C(O)C(F)(F)C(F)(F)OC(F)(F)F
inactive: [1] | [2] | [3] | [4] | [5] | [6] | [7] | [8] | [9] | [10] | [11] | [12] | [13] | [14] | [15] | [16] | [17] | [18] | [19]
active: [2] 2.45 µM

O[Si](c1ccccc1)(c1ccccc1)c1ccccc1
active: [1] 4.82 µM | [2] 29.5 µM | [4] 14.8 µM | [7] 8.71 µM | [17] 20 µM
inactive: [3] | [5] | [6] | [20] | [9] | [10] | [11] | [12] | [13] | [14] | [15] | [16] | [18] | [19]

CC(CCl)OP(=O)(OC(C)CCl)OC(C)CCl (stereo unspecified)
inactive: [1] | [2] | [3] | [4] | [5] | [6] | [20] | [7] | [9] | [10] | [11] | [12] | [13] | [15] | [17] | [18] | [19]
active: [14] 39.8 nM | [16] 19.1 nM

Oc1ccc(Nc2ccccc2)cc1
active: [1] 3.14 µM | [4] 20 µM | [5] 3.97 µM | [20] 5.46 µM | [7] 7.39 µM | [13] 2.54 µM | [15] 2.43 µM | [17] 30.1 µM
inactive: [2] | [3] | [6] | [9] | [10] | [11] | [12] | [14] | [16] | [18] | [19]

C=C(C)C(=O)OCC(F)(F)C(F)(F)C(F)(F)F
inactive: [1] | [2] | [3] | [4] | [5] | [6] | [7] | [8] | [9] | [10] | [11] | [12] | [13] | [14] | [15] | [16] | [17] | [18] | [19]

FC(F)(I)C(F)(F)C(F)(F)C(F)(F)I
active: [1] 50.3 µM and 57.1 µM | [2] 18.7 µM and 45.2 µM | [3] 49.2 µM and 46.2 µM and 46.8 µM | [4] 22.9 µM and 53.8 µM and 54.1 µM | [5] 58.2 µM and 46.9 µM and 54.8 µM | [6] 48.9 µM | [7] 50.8 µM | [9] 51.1 µM and 47.9 µM | [10] 45.6 µM and 44.9 µM and 30 µM | [11] 46.5 µM and 43.2 µM | [12] 47.5 µM and 48.2 µM | [13] 50.5 µM | [14] 47.5 µM and 50.2 µM and 46.8 µM | [15] 23.6 µM and 43.5 µM | [16] 44.4 µM and 46 µM and 46.1 µM | [17] 43.4 µM and 49.7 µM and 43.9 µM | [18] 44.3 µM and 48.1 µM and 46.8 µM | [19] 47.5 µM and 45 µM and 47.6 µM
inactive: [1] | [2] | [6] | [7] | [9] | [11] | [12] | [13] | [15]

CC(=O)Nc1ccc(N=Nc2cc(C)ccc2O)cc1
inactive: [1] | [2] | [3] | [4] | [6] | [20] | [7] | [8] | [9] | [10] | [11] | [12] | [13] | [14] | [15] | [16] | [17] | [18] | [19]
active: [5] 29.7 µM

NC(=O)C(F)(F)C(F)(F)C(F)(F)C(F)(F)F
inactive: [1] | [2] | [3] | [4] | [5] | [6] | [7] | [9] | [10] | [11] | [12] | [13] | [14] | [15] | [16] | [17] | [18] | [19]
active: [7] 4.8 µM
